Results: PubChem BioAssay (Tox21)
Values without a mark were called inactive. Inconclusive results are not listed. A call without a number means that no potency is given here. Active and inactive are the calls of the source. Unless noted, calls come from the whole dose curve; as a rule, active = well fitted curve in the direction sought with a large enough effect in the repeat runs; inconclusive = weak or mixed curves; inactive = no such curve, though single readings can be large; an effect the other way counts as inactive or inconclusive.

Key:
[1] = qHTS assay to identify small molecule antagonists of the estrogen receptor alpha (ER-alpha) signaling pathway using the BG1 cell line in the presence of 0.1 nM 17-beta-estradiol - cell viability counter screen (AID 1259241); note: nearly all actives have a fitted effect of over 40% in size
Method in brief: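 Cells were plated and left 24 hr, compounds in DMSO were pinned in, 17beta-estradiol was added to 0.1 nM final, and after 22 hr CellTiter-Fluor reagent was added for 30 min before fluorescence was read.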

[2] = qHTS assay to identify small molecule antagonists of the androgen receptor (AR) signaling pathway using the MDA cell line in the presence of 0.5 nM R1881 - cell viability counter screen (AID 1259242); note: nearly all actives have a fitted effect of over 45% in size
Method in brief: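 R1881 at 0.5 nM final stimulated MDA-kb2 cells during 16 hr compound treatment at 37C. Cytotoxicity read: CellTiter-Fluor fluorescence after 30 min.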

[3] = qHTS assay to identify small molecule HDAC inhibitors (AID 1259364);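 note: wild-type HCT-116 cells with endogenous class I/II HDAC activity; top concentration of the series differs between compounds; nearly all actives have a fitted effect of over 45% in size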
Method in brief: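 Relative class I and II HDAC activity is taken from the luminogenic signal in HCT-116 cells, with compound exposure 2 hr and reagent development 30 min at room temperature.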

[4] = qHTS assay to identify small molecule HDAC inhibitors - cell viability counter screen (AID 1259365); note: series mostly up to about 92 µM; nearly all actives have a fitted effect of over 50% in size
Method in brief: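 Counter screen in wild-type HCT-116 cells: compounds dissolved in DMSO are pin-transferred onto overnight-plated cells and left 2hr at 37C. ATP-based CellTiter-Glo luminescence then measures viable cells.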

[5] = qHTS assay to identify small molecule agonists of the sonic hedgehog signaling (Shh) pathway - cell viability counter screen (AID 1259366); note: nearly all actives have a fitted effect of over 50% in size
Method in brief: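 Cells are plated at 2,000 per well and left 4hr at 37C, 5% CO2 before compound addition. After 23hr of treatment, CellTiter-Fluor reagent is added for 1hr at 37C and fluorescence is measured.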

[6] = qHTS assay to identify small molecule antagonists of the sonic hedgehog signaling (Shh) pathway - cell viability counter screen (AID 1259367); note: nearly all actives have a fitted effect of over 55% in size
Method in brief: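 After a 4 hr settling period, 3T3 Gli1-Luc cells were treated with DMSO-dissolved chemicals and conditioned medium, kept 24 hr at 37C in 5% CO2, and assayed for viability by CellTiter-Fluor fluorescence following 1 hr reagent incubation.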

[7] = qHTS assay to identify small molecule agonists of the sonic hedgehog signaling (Shh) pathway (AID 1259368; calls by dose curve;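 note: NIH/3T3-derived 3T3Gli1-Luc cells carrying a stable Gli1-driven firefly luciferase reporter; series mostly up to about 92 µM; nearly all actives have a fitted effect of over 15% in size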)
Method in brief: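 Mouse fibroblast (NIH/3T3) reporter cells with stably integrated Gli1-Luc were treated 24 hr with compound; firefly luciferase luminescence served as the read-out.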

[8] = qHTS assay to identify small molecule antagonists of the sonic hedgehog signaling (Shh) pathway (AID 1259369; calls by dose curve; note: nearly all actives have a fitted effect of over 45% in size; note: potency is the fitted concentration of half-maximal effect)
Method in brief: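 Conditioned medium drives Shh signalling in 3T3Gli1-Luc cells; compounds in DMSO co-applied, 24hr at 37 C, then luciferase luminescence.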

[9] = target: Estrogen receptor beta (Homo sapiens) (UniProt Q92731); test: qHTS assay to identify small molecule agonists of the estrogen receptor beta (ER-beta) signaling pathway (AID 1259377; active = well fitted activation curve with a large enough effect in the signal ratio in the repeat runs, not every such curve was filed as active; the % refers to the signal ratio)
Method in brief: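 Agonist mode cell assay in GripTite HEK293T cells expressing an ER-beta fusion that drives beta-lactamase from an Upstream Activator Sequence; 16 hr compound exposure at 37C, then 2 h LiveBLAzer B/G FRET substrate at room temperature, fluorescence read-out.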

[10] = target: Estrogen receptor beta (Homo sapiens) (UniProt Q92731); test: qHTS assay to identify small molecule antagonists of the estrogen receptor beta (ER-beta) signaling pathway (AID 1259378; active = well fitted inhibition curve with a large enough effect in the signal ratio in the repeat runs, not every such curve was filed as active; the % refers to the signal ratio)
Method in brief: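 ER-beta-UAS-bla HEK293T (GripTite) cells in 2% charcoal-stripped FBS medium were preincubated 6 hr at 37C, dosed with compound, then stimulated with 1 nM E2 (final) for 16 hr; beta-lactamase reporter read by B/G FRET fluorescence after 2 hr substrate loading.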

[11] = qHTS assay to identify small molecule agonists of the androgen receptor (AR) signaling pathway in the presence of an antagonist - cell viability counter screen (AID 1259379);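 note: MDA-kb2 human breast cancer cells carrying an MMTV luciferase reporter; series mostly up to about 92 µM; nearly all actives have a fitted effect of over 25% in size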
Method in brief: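 A CellTiter-Fluor read-out measured viability of MDA-kb2 reporter cells (MMTV promoter with AR and GR response elements). Treatment: nilutamide 3.0uM final with compounds at 15 concentrations, 16 hr, 37C, 0% CO2.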

[12] = qHTS assay to identify small molecule agonists of the estrogen receptor beta (ER-beta) signaling pathway - cell viability counter screen (AID 1259380); note: nearly all actives have a fitted effect of over 30% in size
Method in brief: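 Cells used were ER-beta-UAS-bla HEK293T in medium with 2% charcoal-stripped FBS. They were treated for 16 hr at 37C. Viability came from CellTiter-Glo luminescence.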

[13] = qHTS assay to identify small molecule antagonists of the estrogen receptor beta (ER-beta) signaling pathway - cell viability counter screen (AID 1259382); note: series mostly up to about 92 µM; nearly all actives have a fitted effect of over 55% in size
Method in brief: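 Agonist-stimulated (1nM E2) ER-beta-UAS-bla HEK293T cells are incubated with library compounds for 16 hr at 37C. Cell viability is then assessed in the reporter-assay wells by adding CellTiter-Glo and reading luminescence after 30 min.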

[14] = qHTS assay to identify small molecule agonists or antagonists of the thyroid stimulating hormone receptor (TSHR) signaling pathway - wild type cell line counter screen (AID 1259384; calls by dose curve)
Method in brief: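 Wild-type HEK293 cells were plated 18 h at 37 C/5% CO2, pin-dosed with compound plus Ro20-1724 medium, held 30 min at room temperature, then given cAMP-d2 and anti-cAMP-cryptate; fluorescence was read after 1 h. Fifteen concentrations, triplicate.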

[15] = target: Thyrotropin receptor (Homo sapiens) (UniProt P16473); test: qHTS assay to identify small molecule antagonists of the thyroid stimulating hormone receptor (TSHR) signaling pathway (AID 1259385; calls by dose curve; note: nearly all actives have a fitted effect of over 20% in size)
Method in brief: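 TSHR-HEK293 cells were plated and held 18 h at 37C/5% CO2, then given compound plus Ro20-1724 and stimulated with TSH at 1.5 ng/mL final. After 30 min at room temperature, cAMP was detected with cAMP-d2/anti-cAMP-cryptate (1 h) by fluorescence.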

[16] = target: Estrogen receptor (Homo sapiens) (UniProt P03372); test: qHTS assay to identify small molecule agonists of the estrogen receptor alpha (ER-alpha) signaling pathway in the presence of an antagonist (AID 1259383; calls by dose curve; note: top concentration of the series differs between compounds; nearly all actives have a fitted effect of over 15% in size)
Method in brief: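 Using VM7Luc4E2 cells seeded 24hr before treatment, antagonist ICI-182,780 (10.0nM final) was added, followed by compounds at 15 concentrations. Plates incubated 22hr; ONE-Glo luminescence quantified reporter activity.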

Chain of Thyrotropin receptor (Homo sapiens) (P16473 whole entry, looked up): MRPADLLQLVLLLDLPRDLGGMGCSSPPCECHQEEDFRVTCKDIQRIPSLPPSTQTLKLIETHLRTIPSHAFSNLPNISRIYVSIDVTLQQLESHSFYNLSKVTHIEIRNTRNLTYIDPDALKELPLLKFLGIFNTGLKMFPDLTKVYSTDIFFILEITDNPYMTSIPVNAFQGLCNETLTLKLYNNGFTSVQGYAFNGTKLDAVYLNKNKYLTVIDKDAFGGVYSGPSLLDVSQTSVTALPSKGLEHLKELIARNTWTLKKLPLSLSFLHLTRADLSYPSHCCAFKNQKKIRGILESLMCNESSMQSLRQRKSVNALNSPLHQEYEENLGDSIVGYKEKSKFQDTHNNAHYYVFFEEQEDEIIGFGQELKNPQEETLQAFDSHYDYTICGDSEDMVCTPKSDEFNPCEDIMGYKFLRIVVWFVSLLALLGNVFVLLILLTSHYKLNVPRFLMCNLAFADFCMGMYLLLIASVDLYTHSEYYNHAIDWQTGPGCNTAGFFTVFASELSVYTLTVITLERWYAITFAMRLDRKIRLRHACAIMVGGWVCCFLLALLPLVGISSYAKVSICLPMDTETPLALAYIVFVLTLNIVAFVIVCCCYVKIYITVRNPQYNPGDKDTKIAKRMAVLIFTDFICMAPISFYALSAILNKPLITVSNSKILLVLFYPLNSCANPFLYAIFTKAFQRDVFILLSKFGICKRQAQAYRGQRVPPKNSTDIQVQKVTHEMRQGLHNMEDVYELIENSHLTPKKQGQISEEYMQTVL
Chain of Estrogen receptor beta (Homo sapiens) (Q92731 whole entry, looked up, the tested form may be a part): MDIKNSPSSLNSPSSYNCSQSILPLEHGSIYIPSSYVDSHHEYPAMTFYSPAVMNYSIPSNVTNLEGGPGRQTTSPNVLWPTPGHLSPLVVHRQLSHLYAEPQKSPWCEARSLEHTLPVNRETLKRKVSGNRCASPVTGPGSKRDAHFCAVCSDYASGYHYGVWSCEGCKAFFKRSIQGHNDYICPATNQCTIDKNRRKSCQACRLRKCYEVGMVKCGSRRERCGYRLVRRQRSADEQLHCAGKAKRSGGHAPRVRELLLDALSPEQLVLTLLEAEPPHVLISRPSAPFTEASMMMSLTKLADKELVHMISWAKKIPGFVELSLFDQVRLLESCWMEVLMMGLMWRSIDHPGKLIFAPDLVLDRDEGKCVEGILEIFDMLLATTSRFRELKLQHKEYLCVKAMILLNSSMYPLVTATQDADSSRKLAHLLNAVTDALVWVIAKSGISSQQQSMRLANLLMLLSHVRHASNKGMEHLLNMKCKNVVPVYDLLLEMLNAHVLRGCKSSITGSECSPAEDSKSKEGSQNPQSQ
Chain of Estrogen receptor (Homo sapiens) (P03372 whole entry, looked up): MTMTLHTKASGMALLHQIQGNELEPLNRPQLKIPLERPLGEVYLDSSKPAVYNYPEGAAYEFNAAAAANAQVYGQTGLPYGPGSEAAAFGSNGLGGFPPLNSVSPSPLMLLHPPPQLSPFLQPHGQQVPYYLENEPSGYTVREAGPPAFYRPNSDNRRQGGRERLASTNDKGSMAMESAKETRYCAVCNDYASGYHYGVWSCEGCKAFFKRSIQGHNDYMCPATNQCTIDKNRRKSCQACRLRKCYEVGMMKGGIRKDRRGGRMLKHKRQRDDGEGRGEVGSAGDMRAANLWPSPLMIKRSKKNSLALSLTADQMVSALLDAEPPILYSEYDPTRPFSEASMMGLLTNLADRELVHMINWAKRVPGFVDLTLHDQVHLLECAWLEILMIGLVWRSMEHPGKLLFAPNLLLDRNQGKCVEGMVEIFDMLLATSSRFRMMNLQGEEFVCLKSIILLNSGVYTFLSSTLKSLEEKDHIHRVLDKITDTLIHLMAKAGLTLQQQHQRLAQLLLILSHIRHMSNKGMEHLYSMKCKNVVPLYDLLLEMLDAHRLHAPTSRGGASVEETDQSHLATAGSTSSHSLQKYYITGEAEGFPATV

Structure (SMILES) | Potency [1] | Potency [2] | Potency [3] | outcome [4] | Potency [5] | Potency [6] | outcome [7] | Potency [8] | Potency [9] | Potency [10] | Potency [11] | Potency [12] | Potency [13] | Potency [14] | Potency [15] | Potency [16]
O=C(O)/C=C/c1cnc[nH]1 | inactive | inactive | inactive | inactive | inactive | inactive | inactive | inactive | inactive | inactive | inactive | inactive | inactive | inactive | inactive | –
O=C(/C=C/c1ccc(O)c(O)c1)O[C@@H]1C[C@](O)(C(=O)O)C[C@@H](O)[C@H]1O | inactive | inactive | inactive | inactive | inactive | inactive | inactive | inactive | inactive | inactive | inactive | inactive | inactive | – | – | –
CCCCCCCCCC=O | inactive | inactive | inactive | inactive | inactive | – | inactive | inactive | inactive | – | inactive | inactive | inactive | inactive | inactive | –
CCCCCCCCCCCCCCC1CO1 (centres undefined) | inactive | inactive | inactive | inactive | inactive | inactive | inactive | inactive | inactive | inactive | inactive | inactive | inactive | inactive | inactive | –
Cc1ccc(C)o1 | inactive | inactive | inactive | inactive | inactive | inactive | inactive | inactive | inactive | inactive | inactive | inactive | inactive | inactive | inactive | –
CC(C)c1cccc(C(C)C)c1NC(=O)NS(=O)(=O)c1cc(C(C)(C)O)co1 | inactive | inactive | inactive | inactive | inactive | inactive | inactive | inactive | inactive | inactive | inactive | inactive | inactive | inactive | inactive | –
CC(C)c1ccccc1C(C)C | inactive | inactive | inactive | inactive | inactive | – | inactive | inactive | – | inactive | inactive | – | inactive | inactive | inactive | –
C=CCCCCCC | inactive | inactive | inactive | inactive | inactive | inactive | inactive | 58.9 µM (active) | inactive | inactive | inactive | inactive | inactive | inactive | inactive | inactive
